The panel holds about 79,000 compounds, 15% with a hit somewhere; the sample as a whole holds those more often. Cut-off read from the data, not from the text of the source: active = growth inhibition above about 70%; inactive = the rest.
Key:
[1] = NCI Yeast Anticancer Drug Screen. Data for the rad50 strain (AID 155);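 note: 0% = growth of vehicle-only cultures of the same strain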; details: S. cerevisiae rad50 strain growth inhibition; at 50.0 µM; stronger effect = higher value
How it was run: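 A DNA repair-deficient yeast mutant serves as the test organism; compound-induced growth inhibition is calculated against vehicle-treated cells.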

[2] = NCI Yeast Anticancer Drug Screen. Data for the mec2-1 strain (AID 157); details: S. cerevisiae mec2-1 strain, at 50.0 µM, stronger effect = higher value
How it was run: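 Each compound was tested on mec2-1 yeast, a strain altered in DNA damage repair or cell cycle control. Growth inhibition is reported relative to vehicle.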

[3] = NCI Yeast Anticancer Drug Screen. Data for the sgs1 mgt1 strain (AID 161);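 note: 0% = growth of cultures given vehicle only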; details: S. cerevisiae sgs1 mgt1 strain, at 50.0 µM, stronger effect = higher value
How it was run: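 Test agents were incubated with a DNA-repair-mutant yeast strain. Growth was then read and compared against vehicle-treated controls.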

[4] = NCI Yeast Anticancer Drug Screen. Data for the cln2 rad14 strain (AID 165);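 note: 0% = growth equal to vehicle treated cultures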; details: S. cerevisiae cln2 rad14 strain, at 50.0 µM, stronger effect = higher value
How it was run: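 Test compounds were added to cln2 rad14 yeast cultures; inhibition of growth was then determined by comparison with vehicle treatment.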

[5] = NCI Yeast Anticancer Drug Screen. Data for the bub3 strain (AID 167); details: S. cerevisiae bub3 mutant strain, at 50.0 µM, stronger effect = higher value
How it was run: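 Inhibition values come from growth of compound-treated mutant yeast normalised to vehicle-treated controls.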

[6] = NCI Yeast Anticancer Drug Screen. Data for the mlh1 rad18 strain (AID 175); details: S. cerevisiae mlh1 rad18 strain growth inhibition; at 50.0 µM; stronger effect = higher value
How it was run: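 Inhibition values reflect reduced growth of mutant yeast versus vehicle-treated controls following compound exposure; the mutations affect DNA damage repair.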

Measured: growth inhibition

NN1C(=O)CC(c2cccc(Cl)c2)C1=O (stereo unspecified)
inactive: [1] 1.7% | [2] 4.55% | [3] -2.4% | [4] 21.9% | [5] -2.6% | [6] 32.3%

Nc1[nH]nc2nc3n(c(=O)c12)CCCCC3
inactive: [1] 7.1% | [2] 19.7% | [3] 5.6% | [4] 5.55% | [5] -5.75% | [6] -4.15%

CC(C)CNC(=O)Nc1ccccc1C(F)(F)F
inactive: [1] -6.5% | [2] -8.4% | [3] -23.6% | [4] -4.55% | [5] 7.7% | [6] -14.4%

O=C(O)c1cccc(S(=O)(=O)NN2C(=O)CSC2c2ccccc2)c1 (stereo unspecified)
inactive: [1] -22.4% | [2] -18.5% | [3] 5.55% | [4] 4.45% | [5] 3.7% | [6] -11.3%

CCOc1ccccc1C(=O)Nc1cc(Cl)ccc1Cl
inactive: [1] 6.8% | [2] -18.1% | [3] -7.45% | [4] -4.8% | [5] -15.1% | [6] 2.85%

CCCCCCCCCCc1ccc(CCCCCCCCCC)cc1
inactive: [1] 7% | [2] 7.2% | [3] 4.6% | [4] -4.55% | [5] 2.05% | [6] -7.9%

CC(OCc1ccccc1)C(NC(=O)C1CSSCC(NC(=O)C(Cc2ccccc2)NC(=O)OCc2ccccc2)C(=O)NC(Cc2ccccc2)C(=O)NC(Cc2cn(C=O)c3ccccc23)C(=O)NC(CCCCNC(=O)OCc2ccccc2)C(=O)NC(C(C)OCc2ccccc2)C(=O)N1)C(N)=O (stereo unspecified)
inactive: [1] -10.7% | [2] 0.7% | [3] -4.75% | [4] 21.1% | [5] 23.8% | [6] -3%

O=C1OCC2=C1C(c1ccc3c(c1)OCO3)c1cc3c(cc1O2)OCO3 (stereo unspecified)
inactive: [1] -6.8% | [2] -10.9% | [3] -39.2% | [4] 5.4% | [5] -8.6% | [6] -16.6%

CC(C)CC(=O)Cc1nc2n(c1O)C(=N)N=N2
inactive: [1] -35.5% | [2] -15.9% | [3] -14.2% | [4] -40.7% | [5] -11.8% | [6] -20.1%

O=C1CCCc2cc3c(cc21)CC1(C3)Cc2cc3c(cc2C1)C(=O)CCC3
inactive: [1] -8.8% | [2] -7.25% | [3] -5.8% | [4] -10.3% | [5] -11.2% | [6] -9%

COc1cc2ccc3c[n+]4ccccc4cc3c2cc1OC
inactive: [1] 9.25% | [2] 14.2% | [3] 19.9% | [4] 19.4% | [5] 20.2% | [6] 14%

Cc1cc(N(CCC#N)CCC#N)ccc1/C(N=Nc1ccc(Cl)cc1)=N\NC(=O)c1cc(Cl)ccc1O
inactive: [1] -16.6% | [2] -16.1% | [3] -31.1% | [4] -20.2% | [5] -29.6% | [6] -59.5%

COC(=O)c1cc(C)ncc1C#N
inactive: [1] 0.45% | [2] 1.15% | [3] -4.7% | [4] 0.3% | [5] 2.95% | [6] 8%

CC1=NOC(=O)/C1=C/c1ccc(C)cc1
inactive: [1] 33.6% | [2] 20.8% | [3] 23.4% | [4] 2.55% | [5] 13.7% | [6] 8.05%

NC(CCC(F)(F)F)C(=O)O (stereo unspecified)
inactive: [1] -4.1% | [2] -7.95% | [3] 7.2% | [4] 18.6% | [5] 17.5% | [6] 6.65%

C/C(CC(=O)Nc1ccccn1)=N\c1ccccn1
inactive: [1] 14.2% | [2] -16.5% | [3] -6.6% | [4] -0.35% | [5] 1.95% | [6] 9.95%

COc1cccc(NC(=O)CSc2nnc(Cc3ccccc3)o2)c1
inactive: [1] -18.8% | [2] -11.9% | [3] -20.8% | [4] -8.2% | [5] -12.4% | [6] -36.5%

CCCCCC(=O)Cc1cc(O)cc2c1C(=O)Oc1cc(O)c(C(=O)O)c(CCCCC)c1O2
inactive: [1] 26.1% | [2] 7.45% | [3] 32% | [4] 17.8% | [5] 16.4% | [6] 16.9%

COC(=O)c1cc2c(cc1N=Cc1ccccc1Cl)OCO2
inactive: [1] 0.45% | [2] 4.3% | [3] 12.1% | [4] -1.65% | [5] -0.85% | [6] 6.35%

CCOC(=O)SC1=NC(C)=CC(C)(C)S1
inactive: [1] 2.4% | [2] 6.55% | [3] 18.6% | [4] -10.9% | [5] -3.7% | [6] -4.7%

O=C(O)c1cc(C2CC2)nc2ccc(Br)cc12
inactive: [1] 13.6% | [2] 1.7% | [3] 2.2% | [4] 6.55% | [5] -5.6% | [6] 19.8%

CC(=O)NNc1nc(C)c(C(/C=C/c2ccccc2O)=N/N=C(N)N)s1
inactive: [1] -19.2% | [2] -19.4% | [3] -21.4% | [4] -7.1% | [5] -10.6% | [6] -33.2%

COc1cccc(/C=C\C(=O)c2ccccc(=O)c2O)c1OC
inactive: [1] 34.5% | [2] 23.4% | [3] 36.8% | [4] -5.4% | [5] 40.5% | [6] 40.9%

COc1ccc(N2C=Nn3c(nc4sc5c(c4c3=O)CCCC5)C2)cc1
inactive: [1] 9.55% | [2] 4.2% | [3] 0.35% | [4] -1.9% | [5] 4.25% | [6] -24.4%

N#Cc1ccccc1NC(=O)C(=O)C(C(=O)c1ccccc1F)C1OC(=O)c2ccccc21 (stereo unspecified)
inactive: [1] -1.1% | [2] -10.8% | [3] -5.25% | [4] -5.5% | [5] -16.2% | [6] -2.4%

[Cl][Pt+2][Cl].[NH-]CC1([NH-])CCCCC1
inactive: [1] -10.2% | [2] 14.1% | [3] -19.6% | [4] -2.8% | [5] -5.6% | [6] -31.9%

O=C1c2cccc(S)c2C(=O)c2cccc(S)c21
inactive: [1] -21.5% | [2] -11.3% | [3] -9.75% | [4] 4.7% | [5] 5.35% | [6] -15.5%

CC(C)(CCCOc1ccccc1)NC(=O)c1ccccc1
inactive: [1] 17.2% | [2] -1.15% | [3] -3.5% | [4] 15.5% | [5] 15.3% | [6] 6.15%

Cc1ccc(C)c(NC(=O)c2ccc([N+](=O)[O-])cc2)c1
inactive: [1] -4.55% | [2] 17.4% | [3] 10% | [4] -11.8% | [5] 16.4% | [6] 23.6%

Cc1cccc(N=Nc2ccc(N=Nc3c(O)ccc4ccccc34)cc2C)c1
inactive: [1] -3.5% | [2] 2.85% | [3] 16.4% | [4] 0.65% | [5] 17.3% | [6] 11.2%

COC(=O)C(C)OC(=O)OCC(C)C (stereo unspecified)
inactive: [1] -11.1% | [2] -1.9% | [3] 0.15% | [4] -2.95% | [5] -2.95% | [6] -11.8%

O=C(O)c1cccc2ccc3cccc(C(=O)O)c3c12
inactive: [1] -5.35% | [2] -6.05% | [3] -0.45% | [4] -74.8% | [5] 2% | [6] -17.2%

COc1ccc(CC(C)=C(C#N)C#N)cc1OC
inactive: [1] -10.8% | [2] -2.45% | [3] -8.25% | [4] 11.8% | [5] -0.05% | [6] -17.3%

CCOC(=O)N1CCN(Cc2cc(=O)n3ccc(C)cc3n2)CC1
inactive: [1] 21.8% | [2] 2.8% | [3] 3.7% | [4] 12.5% | [5] 17.4% | [6] 22.1%

COc1ccc2[nH]c(=O)oc(=O)c2c1
inactive: [1] 1% | [2] 1.25% | [3] -7.5% | [4] -33.9% | [5] -16.4% | [6] -2.8%

CC(O)C(C)(C)[N+](=O)[O-] (stereo unspecified)
inactive: [1] 0.45% | [2] -1.55% | [3] -7% | [4] -4.25% | [5] 2.8% | [6] 1.75%

O=C1C2C3(CCl)C1C23CCl (stereo unspecified)
inactive: [1] 23.9% | [2] 46.6% | [3] 37.6% | [4] 10.4% | [5] 18.2% | [6] 40.6%

Cc1ccc(C(=O)Oc2ccccc2)cc1
inactive: [1] -3.35% | [2] -5.1% | [3] -11.7% | [4] -34.2% | [5] -7.2% | [6] -20%

Nc1nc(N)c2nc3c(nc2n1)C(=O)N(c1ccc(C(=O)O)cc1)C3
inactive: [1] 1.55% | [2] 34.9% | [3] 27.9% | [4] -2.8% | [5] 32.1% | [6] 23.2%

CC(=O)Nc1nnnn1C
inactive: [1] -3.05% | [2] -2.3% | [3] 0.45% | [4] -40.1% | [5] -1.9% | [6] -10.9%

CCOC(=O)/C(C#N)=C/c1ccc(C)o1
inactive: [1] 19.1% | [2] 3.1% | [3] 27.4% | [4] 33% | [5] 31.1% | [6] 35%

Reference: PubChem BioAssay (NCI)
